Measured values from PMC9838217, “Structure of SALL4 zinc finger domain reveals link between AT-rich DNA binding and Okihiro syndrome”.
Substitutions are numbered along the chain they refer to.

Assays:
Test in all cases: HT-SELEX; high values mean tight binding
Settings in all cases: protein: recombinant; vector His6-GST; dsDNA, one strand shown
[1] = molecular target: T1, SALL4 ZFC4 WT (HT-SELEX) (Mus musculus, UniProt Q8BX22 870-940)
T1 sequence: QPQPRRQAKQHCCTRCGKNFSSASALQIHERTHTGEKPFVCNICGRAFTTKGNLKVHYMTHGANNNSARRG
In short: (§1)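 Each canonical k-mer's binding signal is its read fraction expressed as fold change over the initial random library. Reads came from MiSeq sequencing, scanned for 6-mers, after up to 6 triplicate cycles in which purified recombinant mouse SALL4 zinc finger cluster 4 (residues 870–940, 1 µg) bound library DNA (1.5 µg first cycle, 200 ng later) in 100 µl of 10 mM Tris–HCl pH 7.5, 50 mM NaCl, poly(dI-dC), DTT for 10 min at room temperature. Complexes were then Ni2+ bead-captured, washed, PCR-amplified and reselected.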

[2] = molecular target: T2, SALL4 ZFC4 R900W (HT-SELEX) (Mus musculus, UniProt Q8BX22 870-940, R900W)
T2 sequence: T1 sequence with R31W
In short: as §1

[3] = molecular target: T3, SALL4 ZFC4 G921D (HT-SELEX) (Mus musculus, UniProt Q8BX22 870-940, G921D)
T3 sequence: T1 sequence with G52D
In short: as §1

| Sequence | binding signal [1] [fold-change vs cycle 0] | binding signal [2] [fold-change vs cycle 0] | binding signal [3] [fold-change vs cycle 0] |
| --- | --- | --- | --- |
| AATTGC | 0.939 ± 0.042 | 0.962 ± 0.0218 | 1.04 ± 0.0209 |
| TCCCCA | 0.461 ± 0.0365 | 0.533 ± 0.0451 | 0.593 ± 0.0323 |
| CAAAGC | 0.565 ± 0.00649 | 0.654 ± 0.0334 | 0.761 ± 0.0246 |
| AAAAGC | 0.816 ± 0.0288 | 0.899 ± 0.0164 | 0.953 ± 0.0234 |
| CACAAG | 0.713 ± 0.0143 | 0.853 ± 0.0253 | 0.901 ± 0.0111 |
| GTTGTA | 1.18 ± 0.0293 | 1.31 ± 0.0256 | 1.28 ± 0.0242 |
| ATTCTA | 2.06 ± 0.0756 | 2.07 ± 0.113 | 1.81 ± 0.213 |
| ACGGAC | 0.337 ± 0.0313 | 0.425 ± 0.0312 | 0.526 ± 0.0575 |
| ATCATC | 1.5 ± 0.034 | 1.56 ± 0.0669 | 1.49 ± 0.0918 |
| CAGTGG | 0.426 ± 0.0423 | 0.497 ± 0.0328 | 0.595 ± 0.0248 |
| AGCTCA | 0.694 ± 0.0391 | 0.773 ± 0.0155 | 0.872 ± 0.0134 |
| CGAACC | 0.34 ± 0.0157 | 0.416 ± 0.00929 | 0.549 ± 0.0764 |
| AAATTG | 1.6 ± 0.125 | 1.53 ± 0.0609 | 1.48 ± 0.0586 |
| CGATCA | 0.683 ± 0.0475 | 0.7718 ± 0.00739 | 0.896 ± 0.0609 |
| CGAAAC | 0.59 ± 0.0153 | 0.676 ± 0.0229 | 0.748 ± 0.0402 |
| GAATCA | 1.35 ± 0.0589 | 1.45 ± 0.0456 | 1.38 ± 0.0555 |
| AGAGAT | 1.51 ± 0.0705 | 1.65 ± 0.139 | 1.53 ± 0.135 |
| CTCGTC | 0.385 ± 0.0153 | 0.487 ± 0.019 | 0.571 ± 0.0514 |
| AGATTC | 1.34 ± 0.0579 | 1.42 ± 0.0466 | 1.39 ± 0.0922 |
| ATTATC | 2.31 ± 0.229 | 2.08 ± 0.177 | 1.85 ± 0.207 |
| ACCTCT | 0.859 ± 0.0231 | 0.978 ± 0.0308 | 1.02 ± 0.0211 |
| GACCAC | 0.381 ± 0.00949 | 0.448 ± 0.0299 | 0.55 ± 0.0669 |
| AACGAC | 0.568 ± 0.0525 | 0.668 ± 0.0478 | 0.771 ± 0.0138 |
| CCCTAA | 0.849 ± 0.0207 | 0.947 ± 0.00994 | 0.952 ± 0.0492 |
| CTTGTA | 1.27 ± 0.0539 | 1.44 ± 0.0511 | 1.33 ± 0.0845 |
| GTATAC | 1.25 ± 0.0389 | 1.39 ± 0.0328 | 1.34 ± 0.0932 |
| TCAAGA | 1.32 ± 0.0482 | 1.49 ± 0.0445 | 1.4 ± 0.0701 |
| AGCTAA | 1.15 ± 0.044 | 1.26 ± 0.0399 | 1.27 ± 0.0601 |
| ACTGAA | 1.38 ± 0.0494 | 1.5 ± 0.11 | 1.39 ± 0.103 |
| ACGAGG | 0.436 ± 0.0164 | 0.534 ± 0.018 | 0.618 ± 0.0579 |
